# Experimental data reported in the supplement of paper PMC4466140.
# B1: unnamed (peptide)
# chain: HVRRSILALPLGVLL
# Molecular target: AgAbp1
# Assay: SPOT peptide array binding signal intensity (averaged, normalized) (arbitrary units (background-subtracted, floor 0; scale differs between SH3 domains)); higher = stronger binding of the SH3 domain to the peptide
# Method in brief: (§1)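 Four yeast species supplied the SH3 domains, which were expressed as GST fusions in E. coli BL21(DE3) and purified on glutathione Sepharose. Incubation with cellulose membranes carrying synthetic 15-mer peptides, cysteines exchanged for serines, ran overnight at 4°C at 10 μg/ml in TBS-based blocking buffer. Binding signal is reported as normalized, background-subtracted spot intensity averaged over replicates, in arbitrary units not shared between domains.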
row,Binder,SPOT peptide array binding signal intensity
1,B1,8

# Molecular target: AgBbc1
# Assay: as above
# Method in brief: as §1
row,Binder,SPOT peptide array binding signal intensity
1,B1,2.75

# Molecular target: AgBem1-D1
# Assay: as above
# Method in brief: as §1
row,Binder,SPOT peptide array binding signal intensity
1,B1,39

# Molecular target: AgBzz1-D1
# Assay: as above
# Method in brief: as §1
row,Binder,SPOT peptide array binding signal intensity
1,B1,≤ 0

# Molecular target: AgBzz1-D2
# Assay: as above
# Method in brief: as §1
row,Binder,SPOT peptide array binding signal intensity
1,B1,2.5

# Molecular target: AgCyk3
# Assay: as above
# Method in brief: as §1
row,Binder,SPOT peptide array binding signal intensity
1,B1,1

# Molecular target: AgFus1
# Assay: as above
# Method in brief: as §1
row,Binder,SPOT peptide array binding signal intensity
1,B1,605

# Molecular target: AgHof1
# Assay: as above
# Method in brief: as §1
row,Binder,SPOT peptide array binding signal intensity
1,B1,22.8

# Molecular target: AgHse1
# Assay: as above
# Method in brief: as §1
row,Binder,SPOT peptide array binding signal intensity
1,B1,325

# Molecular target: AgLsb1
# Assay: as above
# Method in brief: as §1
row,Binder,SPOT peptide array binding signal intensity
1,B1,61.5

# Molecular target: AgLsb4
# Assay: as above
# Method in brief: as §1
row,Binder,SPOT peptide array binding signal intensity
1,B1,201

# Molecular target: AgMyo5
# Assay: as above
# Method in brief: as §1
row,Binder,SPOT peptide array binding signal intensity
1,B1,≤ 0

# Molecular target: AgNbp2
# Assay: as above
# Method in brief: as §1
row,Binder,SPOT peptide array binding signal intensity
1,B1,57

# Molecular target: AgRvs167
# Assay: as above
# Method in brief: as §1
row,Binder,SPOT peptide array binding signal intensity
1,B1,0.5

# Molecular target: AgSho1
# Assay: as above
# Method in brief: as §1
row,Binder,SPOT peptide array binding signal intensity
1,B1,64

# Molecular target: AgSla1-D1-D2
# Assay: as above
# Method in brief: as §1
row,Binder,SPOT peptide array binding signal intensity
1,B1,6

# Molecular target: AgSla1-D3
# Assay: as above
# Method in brief: as §1
row,Binder,SPOT peptide array binding signal intensity
1,B1,5

# Molecular target: CaAbp1-D1
# Assay: as above
# Method in brief: as §1
row,Binder,SPOT peptide array binding signal intensity
1,B1,120

# Molecular target: CaAbp1-D2
# Assay: as above
# Method in brief: as §1
row,Binder,SPOT peptide array binding signal intensity
1,B1,85

# Molecular target: CaBbc1
# Assay: as above
# Method in brief: as §1
row,Binder,SPOT peptide array binding signal intensity
1,B1,10

# Molecular target: CaBem1-D1
# Assay: as above
# Method in brief: as §1
row,Binder,SPOT peptide array binding signal intensity
1,B1,10

# Molecular target: CaBzz1-D1
# Assay: as above
# Method in brief: as §1
row,Binder,SPOT peptide array binding signal intensity
1,B1,21

# Molecular target: CaBzz1-D2
# Assay: as above
# Method in brief: as §1
row,Binder,SPOT peptide array binding signal intensity
1,B1,22

# Molecular target: CaCyk3
# Assay: as above
# Method in brief: as §1
row,Binder,SPOT peptide array binding signal intensity
1,B1,3

# Molecular target: CaFus1
# Assay: as above
# Method in brief: as §1
row,Binder,SPOT peptide array binding signal intensity
1,B1,2060

# Molecular target: CaHof1
# Assay: as above
# Method in brief: as §1
row,Binder,SPOT peptide array binding signal intensity
1,B1,≤ 0

# Molecular target: CaHse1
# Assay: as above
# Method in brief: as §1
row,Binder,SPOT peptide array binding signal intensity
1,B1,25

# Molecular target: CaLsb1
# Assay: as above
# Method in brief: as §1
row,Binder,SPOT peptide array binding signal intensity
1,B1,0.25

# Molecular target: CaLsb4
# Assay: as above
# Method in brief: as §1
row,Binder,SPOT peptide array binding signal intensity
1,B1,47

# Molecular target: CaMyo5
# Assay: as above
# Method in brief: as §1
row,Binder,SPOT peptide array binding signal intensity
1,B1,5.25

# Molecular target: CaNbp2
# Assay: as above
# Method in brief: as §1
row,Binder,SPOT peptide array binding signal intensity
1,B1,450

# Molecular target: CaRvs167
# Assay: as above
# Method in brief: as §1
row,Binder,SPOT peptide array binding signal intensity
1,B1,16.8

# Molecular target: CaRvs167-3
# Assay: as above
# Method in brief: as §1
row,Binder,SPOT peptide array binding signal intensity
1,B1,7.75

# Molecular target: CaSho1
# Assay: as above
# Method in brief: as §1
row,Binder,SPOT peptide array binding signal intensity
1,B1,439

# Molecular target: CaSla1-D1-D2
# Assay: as above
# Method in brief: as §1
row,Binder,SPOT peptide array binding signal intensity
1,B1,≤ 0

# Molecular target: CaSla1-D3
# Assay: as above
# Method in brief: as §1
row,Binder,SPOT peptide array binding signal intensity
1,B1,25

# Molecular target: ScAbp1
# Assay: as above
# Method in brief: as §1
row,Binder,SPOT peptide array binding signal intensity
1,B1,22
